One may read the AC50 as the concentration giving half of the maximal activity seen.

The record followed here is PubChem BioAssay (EPA / NIEHS).

Molecules are shown by their SMILES. Results filed as inconclusive are left out. Activity calls are given as the source filed them. The calls were made as follows, unless noted: active = hit-call score of the fitted dose curve at least 0.9, where 1 is the maximum; inconclusive = response in the unintended direction; inactive = score below 0.9.

The nature of assay [1]: Tanguay_ZF_120hpf_TR_legacy: (Legacy) Oregon State University Tanguay Lab 120 Hour Post-fertilization zebrafish Assay for Touch Response (AID 2283667). In short, it runs like this: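 Readout is presence or absence of touch response in 120 hpf zebrafish larvae, assessed by brightfield observation after continuous static exposure at 28C. Final vehicle was 0.64% (vol/vol) DMSO.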

Assay [2] can be described thus: CCTE_Padilla_ZF_144hpf_TERATOSCORE: (Legacy) CCTE's 144 Hour Post-fertilization zebrafish Assay Teratoscore, Padilla Lab (AID 2283679; active = hit-call score of the fitted dose curve at least 0.9, where 1 is the maximum; inactive = score below 0.9;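 as to AC50: zebrafish embryos with chorions exposed by immersion from 6-8 hpf to 5 dpf with daily renewal; teratogenicity score from eye scoring of death hatching and malformations at 144 hpf; higher score means more developmental defects relative to DMSO baseline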). The method in brief:
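Larvae scored by eye at 144 hpf for death, hatching and malformations after a day in clean Hanks'. Before that, daily-renewed exposure at 80 uM (0.4% DMSO, 26C) from roughly 6-8 hpf through 5 dpf, 4 embryos per chemical.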

Read-out in assay [3]: organic anion transporter (SLCO1B1), SLCO1B1 (gene 10599)
The assay can be described thus: CLD_SLCO1B1_6hr: CellzDirect (CLD) Gene Expression Assay for organic anion transporter (SLCO1B1) at 6 hours (AID 2283668).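 Also: active means mRNA induction above DMSO baseline.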 In short, it runs like this: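 SLCO1B1 mRNA induction measured 6 h after dosing by quantitative nuclease protection with chemiluminescent read-out, in human primary hepatocyte cultures given chemicals at several concentrations (vehicle 0.2% DMSO). Increase over DMSO baseline fitted; morphology-based cytotoxicity annotated yes/no.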

Read-out in assay [4]: ABC Transporter (ABCB11), ABCB11 (gene 8647)
The assay can be described thus: CLD_ABCB11_24hr: CellzDirect (CLD) Gene Expression Assay for ABC Transporter (ABCB11) at 24 hours (AID 2283674; active = hit-call score of the fitted dose curve at least 0.9, where 1 is the maximum; inactive = score below 0.9). The method in brief: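 ABCB11 transcript was quantified by qNPA chemiluminescence in cultured human liver hepatocytes 24 hours after dosing. Fresh dosing solutions were applied on consecutive days, against a 0.2% DMSO vehicle. Cytotoxicity was noted by phase-contrast morphology.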

Read-out in assay [5]: ABC Transporter (ABCB11), ABCB11 (gene 8647)
The assay can be described thus: CLD_ABCB11_6hr: CellzDirect (CLD) Gene Expression Assay for ABC Transporter (ABCB11) at 6 hours (AID 2283675).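 Also: hits raise ABCB11 mRNA level so AC50 marks induction.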 The method in brief: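 Read-out was ABCB11 mRNA gain of signal by quantitative nuclease protection assay, relative to 0.2% DMSO vehicle, 6 h post-dose. Cells were primary human hepatocytes from two donors, treated across multiple concentrations; phase-contrast cytotoxicity noted yes/no.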

Assay [6] in a line: CLD_ACTIN_6hr: CellzDirect (CLD) Gene Expression Assay for Baseline Control (Actin) at 6 hours (AID 2283676).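 Also: active means increased actin mRNA relative to DMSO vehicle.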 In short, it runs like this: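 Baseline actin transcript level measured by qNPA (S1 nuclease protection, chemiluminescence) in human hepatocyte cultures 6 h after chemical exposure; 0.2% DMSO vehicle as reference, cytotoxicity noted from morphology.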
Read-out in assay [7]: Cytochrome P450 2C19 (Homo sapiens) (UniProt P33261)
The assay can be described thus: CLD_CYP2C19_6hr: CellzDirect (CLD) Gene Expression Assay for xenobiotic metabolism (CYP2C19) at 6 hours (AID 2283678). In short, it runs like this: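 CYP2C19 transcript induction was quantified by quantitative nuclease protection assay with chemiluminescent read-out, 6 h after dosing. Cells were primary human hepatocytes from two donor preparations, given fresh dosing solutions daily in 0.2% DMSO vehicle. Activity was relative to DMSO.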

Read-out in assay [8]: ABC Transporter (ABCB1), ABCB1 (gene 5243)
The assay can be described thus: CLD_ABCB1_24hr: CellzDirect (CLD) Gene Expression Assay for ABC Transporter (ABCB1) at 24 hours (AID 2283684). The method in brief:
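ABCB1 mRNA induction versus 0.2% DMSO vehicle was read by qNPA chemiluminescence at 24 h. Cultured human hepatocytes from two donor preparations received daily fresh dosing, and phase-contrast cytotoxicity calls were annotated alongside the data.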

Read-out in assay [9]: Broad substrate specificity ATP-binding cassette transporter ABCG2 (Homo sapiens) (UniProt Q9UNQ0)
The assay can be described thus: CLD_ABCG2_24hr: CellzDirect (CLD) Gene Expression Assay for ABC Transporter (ABCG2) at 24 hours (AID 2283685). In short, it runs like this: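 ABCG2 mRNA induction, read as gain of chemiluminescent signal over 0.2% DMSO, was measured by quantitative nuclease protection at 24 h. Cultured human liver hepatocytes were given fresh dosing solutions of test chemicals at several concentrations each day.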

Read-out in assay [10]: Cytochrome P450 2C19 (Homo sapiens) (UniProt P33261)
The assay can be described thus: CLD_CYP2C19_24hr: CellzDirect (CLD) Gene Expression Assay for xenobiotic metabolism (CYP2C19) at 24 hours (AID 2283687).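 Also: activity means mRNA induction above DMSO vehicle baseline.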 In short, it runs like this:
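CYP2C19 mRNA was quantified by qNPA chemiluminescence after 24 h of daily dosing of cultured human primary hepatocytes from two donors; vehicle was 0.2% DMSO, and increases over DMSO baseline were fitted.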

Read-out in assay [11]: sulfotransferase (SULT2A), SULT2A1 (gene 6822)
The assay can be described thus: CLD_SULT2A_24hr: CellzDirect (CLD) Gene Expression Assay for sulfotransferase (SULT2A) at 24 hours (AID 2283694). The method in brief:
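mRNA is measured by qNPA: probe hybridisation, S1 nuclease digestion, chemiluminescence, in lysates from human primary hepatocytes harvested 24 h after daily dosing. Vehicle was 0.2% DMSO. Phase-contrast microscopy flagged cytotoxicity (yes/no).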

Read-out in assay [12]: ABC Transporter (ABCB1), ABCB1 (gene 5243)
The assay can be described thus: CLD_ABCB1_48hr: CellzDirect (CLD) Gene Expression Assay for ABC Transporter (ABCB1) at 48 hours (AID 2283695). In short, it runs like this:
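ABCB1 mRNA was measured by quantitative nuclease protection assay (chemiluminescence) 48 h after dosing. Human hepatocyte cultures from two separate donors received fresh dosing solutions daily for two days, with 0.2% DMSO as vehicle. Positive-direction fit against DMSO.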

Read-out in assay [13]: glucuronosyltransferase (UGT1A1), UGT1A1 (gene 54658)
The assay can be described thus: CLD_UGT1A1_6hr: CellzDirect (CLD) Gene Expression Assay for glucuronosyltransferase (UGT1A1) at 6 hours (AID 2283672). The method in brief:
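UGT1A1 mRNA induction, read by quantitative nuclease protection assay, 6 h after dosing primary human hepatocytes (two donors, 0.2% DMSO vehicle). Gain of signal fitted relative to vehicle.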

Read-out in assay [14]: xenobiotic metabolism (CYP1A1), CYP1A1 (gene 1543)
The assay can be described thus: CLD_CYP1A1_24hr: CellzDirect (CLD) Gene Expression Assay for xenobiotic metabolism (CYP1A1) at 24 hours (AID 2283673).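 Also: CYP1A1 mRNA level by quantitative nuclease protection with chemiluminescence.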 In short, it runs like this: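 Transcript levels were read at 24 h by qNPA chemiluminescence in human liver primary cells. Cells got daily fresh dosing at multiple concentrations (vehicle 0.2% DMSO). Induction fitted upward against DMSO; phase-contrast cytotoxicity annotated.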

Read-out in assay [15]: Cytochrome P450 3A4 (Homo sapiens) (UniProt P08684)
Kind of assay: CLD_CYP3A4_6hr: CellzDirect (CLD) Gene Expression Assay for xenobiotic metabolism (CYP3A4) at 6 hours (AID 2283680). In short, it runs like this: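 CYP3A4 mRNA induction, 6 h after dosing of cultured primary human hepatocytes from two donors, read by quantitative nuclease protection (qNPA, chemiluminescence). Vehicle 0.2% DMSO as baseline; morphology-based cytotoxicity annotated yes/no.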

Read-out in assay [16]: Cytochrome P450 2B6 (Homo sapiens) (UniProt P20813)
Kind of assay: CLD_CYP2B6_24hr: CellzDirect (CLD) Gene Expression Assay for xenobiotic metabolism (CYP2B6) at 24 hours (AID 2283686). The method in brief: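 qNPA chemiluminescent measurement of mRNA at 24 hours in human primary hepatocyte cultures from two donor preparations, with daily fresh dosing and 0.2% DMSO vehicle as baseline. Morphology-based cytotoxicity flagged yes/no.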

Read-out in assay [17]: xenobiotic metabolism (CYP1A2), CYP1A2 (gene 1544)
Kind of assay: CLD_CYP1A2_24hr: CellzDirect (CLD) Gene Expression Assay for xenobiotic metabolism (CYP1A2) at 24 hours (AID 2283683). The method in brief:
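CYP1A2 mRNA induction measured by quantitative nuclease protection (chemiluminescent) in human primary hepatocytes 24 h after multi-concentration chemical dosing with daily fresh solutions. DMSO (0.2%) baseline; positive-direction fitting; morphology-based cytotoxicity noted.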

Read-out in assay [18]: organic anion transporter (SLCO1B1), SLCO1B1 (gene 10599)
The assay can be described thus: CLD_SLCO1B1_24hr: CellzDirect (CLD) Gene Expression Assay for organic anion transporter (SLCO1B1) at 24 hours (AID 2283690). The method in brief:
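SLCO1B1 mRNA induction read at 24 h by quantitative nuclease protection assay (chemiluminescence), analyzed against DMSO baseline. Human hepatocyte cultures from separate donors received fresh dosing solutions daily; vehicle 0.2% DMSO; cytotoxicity flagged by phase-contrast morphology.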

Read-out in assay [19]: Cytochrome P450 (CYP24A1_1), CYP24A1 (gene 1591)
The assay can be described thus: LTEA_HepaRG_CYP24A1_1: Life Technologies and Expression Analysis (LTEA) Assay for Cytochrome P450 (CYP24A1_1) using HepaRG (AID 2283671; active = hit-call score of the fitted dose curve at least 0.9, where 1 is the maximum; inactive = score below 0.9). As to conditions: mRNA level, 48 h; actives raise or lower the signal. In short, it runs like this: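 Cultures of human HepaRG were treated in duplicate for 48 h (0.5% DMSO vehicle, highest dose 100 uM). CYP24A1 mRNA by qRT-PCR, normalized to ACTB, GAPDH, POLR2A.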

Chain of Cytochrome P450 3A4 (Homo sapiens) (P08684 whole entry, looked up): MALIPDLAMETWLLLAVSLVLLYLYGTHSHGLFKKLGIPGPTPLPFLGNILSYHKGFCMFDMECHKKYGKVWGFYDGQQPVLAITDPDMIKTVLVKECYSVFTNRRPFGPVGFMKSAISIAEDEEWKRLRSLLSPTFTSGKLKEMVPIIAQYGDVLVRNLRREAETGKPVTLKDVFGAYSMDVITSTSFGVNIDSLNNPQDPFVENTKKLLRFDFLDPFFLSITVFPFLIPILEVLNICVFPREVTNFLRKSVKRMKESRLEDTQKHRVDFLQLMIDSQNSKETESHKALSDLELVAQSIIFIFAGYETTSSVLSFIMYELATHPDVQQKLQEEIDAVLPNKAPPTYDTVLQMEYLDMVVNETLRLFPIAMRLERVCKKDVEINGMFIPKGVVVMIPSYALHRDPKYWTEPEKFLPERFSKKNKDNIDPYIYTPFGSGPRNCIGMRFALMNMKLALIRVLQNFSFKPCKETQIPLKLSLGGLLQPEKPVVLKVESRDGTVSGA
Chain of Cytochrome P450 2C19 (Homo sapiens) (P33261 whole entry, looked up): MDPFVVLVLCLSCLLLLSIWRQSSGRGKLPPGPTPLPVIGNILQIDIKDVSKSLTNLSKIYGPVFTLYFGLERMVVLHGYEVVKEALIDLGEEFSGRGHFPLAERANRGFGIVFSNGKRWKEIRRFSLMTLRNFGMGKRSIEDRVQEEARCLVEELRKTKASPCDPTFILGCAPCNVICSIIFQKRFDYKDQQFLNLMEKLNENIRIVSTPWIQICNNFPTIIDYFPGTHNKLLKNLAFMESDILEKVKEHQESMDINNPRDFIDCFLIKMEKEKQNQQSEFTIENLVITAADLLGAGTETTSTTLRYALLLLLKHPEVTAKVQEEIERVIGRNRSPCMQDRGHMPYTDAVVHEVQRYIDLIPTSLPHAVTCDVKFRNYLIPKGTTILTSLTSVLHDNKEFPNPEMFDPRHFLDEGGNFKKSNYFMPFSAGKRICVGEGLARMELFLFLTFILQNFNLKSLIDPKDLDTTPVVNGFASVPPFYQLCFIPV
Chain of Broad substrate specificity ATP-binding cassette transporter ABCG2 (Homo sapiens) (Q9UNQ0 whole entry, looked up): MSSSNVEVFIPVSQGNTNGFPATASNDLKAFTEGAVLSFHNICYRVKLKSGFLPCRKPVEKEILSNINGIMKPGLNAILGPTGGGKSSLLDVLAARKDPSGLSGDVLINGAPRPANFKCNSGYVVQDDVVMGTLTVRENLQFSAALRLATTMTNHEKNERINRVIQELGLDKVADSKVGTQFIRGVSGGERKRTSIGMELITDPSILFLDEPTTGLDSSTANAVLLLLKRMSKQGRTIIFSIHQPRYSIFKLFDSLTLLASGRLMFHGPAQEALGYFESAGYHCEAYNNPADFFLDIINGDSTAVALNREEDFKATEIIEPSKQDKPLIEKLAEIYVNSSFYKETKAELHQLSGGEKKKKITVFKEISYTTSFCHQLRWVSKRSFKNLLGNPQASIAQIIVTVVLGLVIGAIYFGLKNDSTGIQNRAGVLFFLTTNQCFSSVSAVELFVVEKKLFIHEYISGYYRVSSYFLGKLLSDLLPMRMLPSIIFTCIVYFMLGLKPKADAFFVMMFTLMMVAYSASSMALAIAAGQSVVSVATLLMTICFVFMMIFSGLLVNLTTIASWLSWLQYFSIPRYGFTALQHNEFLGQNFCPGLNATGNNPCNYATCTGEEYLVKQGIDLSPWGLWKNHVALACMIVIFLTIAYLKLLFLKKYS

As for `O=C(c1ccccc1)C1CCCCC1`, the compound was called inactive in [1] and in [2].
Turning to `CCCOC(=O)c1ccc(C(=O)OCCC)nc1`, the result in [1], in [3], in [4], in assay [5], in assay [6] and in [7] was inactive. Besides, the outcome in [8], in assay [9], in [10], in [11] and in assay [12] was inactive.
For `CCOC(=O)COc1cc(-n2ncc(C(F)(F)F)c(C)c2=O)c(F)cc1Cl`, the call in [1], in assay [13], in assay [14], in [8], in [9] and in assay [10] was inactive. Besides, the compound was called inactive in assay [12]. Moreover, the AC50 was 4.73 µM (active) in [15] and 6.56 µM (active) in [16].
Take `CC(=O)S[C@@H]1CC2=CC(=O)CC[C@]2(C)[C@H]2CC[C@@]3(C)[C@@H](CC[C@@]34CCC(=O)O4)[C@H]12`: the AC50 in [2] was 38.3 µM (active).
On to `CCCCC(CC)CN1C(=O)C2C3C=CC(C3)C2C1=O` (centres undefined), for which the compound was called inactive in [1], in assay [13], in assay [5], in assay [6], in assay [15] and in [8]. In addition, the call in [11] and in assay [12] was inactive. Besides, the results for the AC50 in assay [14], in assay [17] and in [16] were 20 µM (active), 7.81 µM (active) and 9.04 µM (active), respectively.
Regarding `C[C@]12C[C@H](O)[C@H]3[C@@H](CCC4=CC(=O)CC[C@@]43C)[C@@H]1CC[C@@H]2C(=O)CO`, the outcome in assay [1] was inactive.
The same measure, in the same setting: as for `CC(=O)[C@H]1CC[C@H]2[C@@H]3CCC4=CC(=O)CC[C@]4(C)[C@H]3CC[C@]12C`, the entry is “inactive”.
As for `C[C@]12CC[C@@H]3c4ccc(O)cc4C[C@@H](CCCCCCCCCS(=O)CCCC(F)(F)C(F)(F)F)[C@H]3[C@@H]1CC[C@@H]2O` (some centres undefined), the call in [1] was inactive.
As for `OB(O)O`, the call in assay [1], in assay [3], in assay [13], in assay [4], in assay [5] and in assay [7] was inactive. The result in assay [17], in [8], in [9], in [11] and in [12] was inactive.
Regarding `CCCCC(CC)COC(=O)c1ccccc1C(=O)O` (centres undefined), the result in assay [3], in assay [13], in assay [5], in assay [7], in assay [15] and in assay [17] was inactive. In addition, the call in assay [8], in assay [18], in [11] and in assay [12] was inactive. Further, in assay [16], the AC50 was 5.12 µM (active).
For the compound `COC(=O)c1ccccc1C(=O)O`, the call in assay [1], in assay [19], in [13], in assay [4], in [5] and in assay [6] was inactive. For the same compound, the compound was classed as inactive in [7], in assay [17], in assay [8], in assay [10] and in [11]. For the same compound, the concentration at half-maximal activity (AC50) in assay [14] was 0.117 µM (active).
Take `CCOC(=O)c1ccc(O)cc1`: the outcome in assay [1] was inactive.
`O=C(O)c1ccccc1`: the compound was called inactive in assay [1] and in [19].
